# “And” between values parts separate entries of the source, which are not always exact repeats. Identical values can stand only once. Compounds without any hit were thinned out: in the full panel of roughly 83,000, 20% have a hit.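 Treatment: one concentration, 48 hours, 96-well format. Scoring: percent growth, with anything below 10 considered active.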 Values without a mark were called inactive. The source made the active and inactive calls.
# Key:
# Test in all cases: NCI-60 one-dose screen, 48 h (100 = growth as untreated, 0 = no growth, -100 = all killed)
# Settings in all cases: 10 µM unless noted
# HCT-15 colon = test system: HCT-15 colon
# HT29 colon = test system: HT29 colon
# SNB-75 CNS = test system: SNB-75 CNS
# SNB-19 CNS = test system: SNB-19 CNS
# U251 CNS = test system: U251 CNS
# PC-3 prostate = test system: PC-3 prostate
# SK-MEL-5 melanoma = test system: SK-MEL-5 melanoma
# UACC-62 melanoma = test system: UACC-62 melanoma
# LOX IMVI melanoma = test system: LOX IMVI melanoma
# SK-MEL-28 melanoma = test system: SK-MEL-28 melanoma
Structure (SMILES),growth (HCT-15 colon),growth (HT29 colon),growth (SNB-75 CNS),growth (SNB-19 CNS),growth (U251 CNS),growth (PC-3 prostate),growth (SK-MEL-5 melanoma),growth (UACC-62 melanoma),growth (LOX IMVI melanoma),growth (SK-MEL-28 melanoma)
CC1(C)C(N)=Nc2cc(OCCCCN3Cc4ccccc4C3)c(OCC3CC3)cc21,36.2%,27.6%,78.9%,81.9%,56.3%,98.5%,57.7%,82.7%,26.4%,54.4%
CCCCSc1ccc2nc(-c3ccc(OCCCN=C(N)N)cc3)cn2c1,92.7%,53%,22.5%,24.5%,13.1%,54%,52.8%,52%,61.3%,38.3%
COc1ccc(Nc2ncnc3ccc(-c4cncc(NS(C)(=O)=O)c4)cc23)cc1Cl,63.3%,23.1%,26.7%,42.2%,12%,30%,-60.5% (active),31.8%,15.7%,42.4%
O=C([C@H]1C[C@H]1c1ccc(S(F)(F)(F)(F)F)cc1)N1CCN(c2cc(Cl)ccc2C(F)(F)F)CC1,88.1%,67.5%,101%,97.1%,94.2%,74.2%,89.9%,67.4%,102%,97.1%
Cc1nc(-n2[nH]c(=O)ccc2=O)sc1N=Nc1ccccc1,101%,110%,95.7%,99.3%,100%,95.8%,97.4%,93.3%,102%,103%
Nc1ccc(-c2nc3ccc4[nH]ncc4c3c3c2CCCC3)cc1F,15.5%,28%,19.3%,41.9%,26.8%,27.7%,4.72% (active),14.5%,29.4%,34.4%
CCCCCCCCCCCCCCCCCCn1cc(COc2ccc(C=O)cc2)nn1,95.9%,91.6%,104%,97.5%,107%,99%,103%,91.2%,85.5%,109%
COc1ccc(C2=C(CN)C(O)NC(=NCC(=O)c3ccc4ccccc4c3)N2)cc1 (stereo not given),106%,101%,87.2%,104%,102%,104%,108%,101%,95.5%,103%
CCOC(=O)C1=C(C)NC(=O)NC1c1c(Cl)n(-c2ccccc2)c2ccccc12 (stereo not given),85.8%,80.7%,84.8%,83.9%,89.2%,56.7%,75.4%,68.4%,89.3%,94.1%
c1cc(NCCCCN2CCOCC2)c2ccc3c(ccc4c(NCCN5CCOCC5)ccnc43)c2n1,70.7%,83.1%,86.8%,68.2%,92.4%,57.2%,98.7%,98.9%,45.9%,94%
CCOc1ccc(C(=O)Cc2ccccc2)cc1,98.2% and 110%,104% and 111%,101% and 113%,101% and 102%,108% and 101%,102% and 110%,106% and 98.5%,98.2% and 106%,102% and 106%,115% and 109%
Cc1oc2c(Cc3ccc(NC(=O)c4ccc(Cl)cc4)cc3)ncnc2c1C(=O)NO,103%,89.6%,106%,105%,104%,97.7%,86.1%,89.9%,102%,107%
CCCCCCNC(=O)Oc1ccc(/C(=C(/CC)Cc2ccccc2)c2ccc(OCCCN(C)C)cc2)cc1,14.7%,18.9%,68.4%,88.3%,60.4%,73.2%,87.7%,94.9%,-15% (active),101%
O=C(/C=C/c1ccc(F)cc1)Nc1ncc(Cc2ccc(F)cc2)s1,26.1%,13.7%,23.2%,58.1%,33.6%,31.9%,2.79% (active),14.1%,9.96% (active),67%
C/C=C(\C)C(=O)N[C@H]1CC[C@]2(C)C3CC[C@@]4(C)C(CC[C@@H]4C(C)N(C)C)C3CCC2[C@H]1OC(C)=O (stereo not given in full),-78.4% (active),-68.4% (active),-50% (active),-58.7% (active),-66.1% (active),0.354% (active),-100% (active),-51.7% (active),-78.8% (active),-97.5% (active)
O=c1cc(N/N=C/c2ccc(F)cc2)c2cc(Cl)ccc2[nH]1,83.4%,88.4%,131%,91.1%,94.4%,-43% (active),11.6%,80.4%,95.6%,90%
Cc1ccc(Cc2cnc(NC(=O)c3cc(C)oc3C)s2)cc1,39.1%,51.3%,76.6%,84.2%,66.9%,72.8%,93.6%,47.6%,68.9%,81.3%
COc1ccccc1/C=C1\COc2ccc(O)c(O)c2C1=O,-13.3% (active),57.5%,11.6%,43.7%,15.3%,33.1%,41.6%,14.8%,-30.1% (active),47.9%
Cc1cccc(Cc2cnc(NC(=O)CCCOc3ccc(Cl)cc3)s2)c1,24.6%,11.6%,21.3%,27.6%,14%,42.5%,30.7%,32.4%,35.6%,58.4%
CCCCC#Cc1c(/C=C(\CCCC)SCC)n(C)c(=O)[nH]c1=O,89.8%,92.6%,90.1%,107%,117%,94.1%,99%,90.4%,96.6%,118%
COc1cc(/C=C/C(=O)c2ccc(NC(=O)CSc3nnc(-c4cc(-c5ccccc5)nc5ccccc45)n3-c3ccccc3)cc2)cc(OC)c1OC,65.9%,54.7%,104%,95.1%,94%,81.6%,87%,71.9%,89.4%,101%
CCOc1ccccc1NC(=O)c1cc2ccccc2cc1O,45.4%,99.8%,87.7%,52.9%,24.4%,20.9%,25.6%,21.2%,51.1%,87.7%
Cc1nonc1-c1ccc2c(c1)OCO2,97.5% and 107%,102% and 107%,96.3% and 96.6%,112% and 95.7%,93.7% and 108%,96%,99.3% and 101%,110% and 97.7%,94.5% and 98.4%,118% and 169%
O=C(CCl)n1nnnc1Cc1ccccc1,102%,95.6%,84.9%,96.4%,90.3%,94.7%,109%,89.5%,87%,110%
O=C(Nc1ccc2ncsc2c1)c1csc(Nc2ccc3[nH]ncc3c2)n1,26%,19.4%,21.6%,41.2%,38.6%,40.6%,9.43% (active),22.7%,45%,69.2%
COc1ccc(/C=N/C2=C(C#N)C(c3ccccc3)c3c(ccc4ccccc34)O2)cc1 (stereo not given),22.5%,5.31% (active),-39.4% (active),22.9%,24.1%,23.3%,20.8%,37.3%,28.5%,64.7%

# From PubChem BioAssay (NCI)
